Measurements reported in publication PMC5540273 (PLoS ONE, 2017).

Tests used:
Conditions in all cases: concentration: 1 μM,replicates: in singlicate; n = 1
ZAK = tested on: ZAK
ZAP70 = tested on: ZAP70
p38-alpha = tested on: T1, p38-alpha
T1 construct: gene MAPK14

p38-beta = tested on: T2, p38-beta
T2 construct: gene MAPK11

p38-delta = tested on: p38-delta
p38-gamma = tested on: T3, p38-gamma
T3 construct: gene MAPK12
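Note: KINOMEscan kinase panel screen.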

SMILES	%Inh (ZAK)	%Inh (ZAP70)	%Inh (p38-alpha)	%Inh (p38-beta)	%Inh (p38-delta)	%Inh (p38-gamma)
CS(=O)(=O)c1cccc(CNc2nc(Nc3ccc4c(c3)[C@@H]3C[C@@H]4CNC3=O)ncc2C(F)(F)F)c1	0%	58%	0%	0%	69%	10%
CC(C)c1nc(-c2cccc(NS(=O)(=O)c3ccccc3)c2)c(-c2ccnc(Nc3ccc4c(c3)CN(C)CC4)n2)s1 [GSK1649598]	98.6%	7%	91.5%	35%	48%	7%
Cc1cccc2c(-c3ccncc3)c(-c3ccc(F)cc3)nn12.Cl [GW461487]	0%	5%	98.3%	22%	39%	17%
Cc1nnc(-c2ccc3occ(-c4ccc(S(C)=O)cc4)c3n2)o1 (stereo not drawn)	0%	0%	0%	0%	0%	0%
CC(=O)Nc1ccc(-c2cc3ncnc(SCC(=O)O)c3s2)cc1	40%	2%	12%	1%	29%	0%
O=C(Nc1n[nH]c2cc(-c3ccco3)ccc12)C1CC1 [SB-737447]	0%	0%	0%	0%	3%	26%
O=c1[nH]cc(-c2ccc(O)cc2)c2sc(-c3ccncc3)cc12 [GSK1033723]	1%	0%	0%	0%	0%	26%
N#Cc1cccc(C(=O)NC2CCN(c3ccnc(Nc4ccc(F)cc4)n3)C2)c1 (stereo not drawn) [GSK1379708]	0%	0%	35%	0%	38%	0%
CN(c1cccc(CNc2nc(Nc3ccc4c(c3)CC(=O)N4)ncc2C(F)(F)F)c1)S(C)(=O)=O	0%	0%	0%	0%	11%	9%
CC(C(=O)NC1CCN(c2ccnc(Nc3ccc(F)cc3)n2)C1)c1ccc(Cl)cc1 (stereo not drawn) [GSK1379713]	5%	0%	8%	0%	5%	0%
CNC(=O)c1ccccc1Nc1nc(Nc2cccc(CS(C)(=O)=O)c2)ncc1C.O=CO [GSK1520489]	0%	0%	0%	0%	2%	0%
COc1cccc(OC)c1C(=O)Nc1cccc(-c2nn3ccccc3c2-c2ccnc(Nc3cccc(F)c3)n2)c1 [GSK361065]	66%	0%	21%	90%	11%	24%
Cn1cc(-c2cccc3c(N)c(C(N)=O)nnc23)cn1	0%	9%	2%	16%	6%	27%
Cc1ccc(Nc2ccnc(Nc3ccc4c(c3)CS(=O)(=O)C4)n2)cc1O.Cl [GW579362]	56%	37%	96.8%	85%	99.8%	23%
CC(=O)Nc1nc2cnc(Nc3cc(NC(=O)c4cccc(CC(C)(C)C#N)c4)ccc3C)nc2s1	0%	5%	100%	100%	43%	74%
c1ccc(Oc2ccc(Nc3ccnc4ccc(-c5ccccn5)cc34)cc2)cc1 [GW407034]	53%	0%	0%	4%	19%	0%
CS(=O)(=O)Nc1ccc(-c2ccnc3[nH]ccc23)cc1 [GSK993273]	13%	0%	0%	0%	48%	41%
C[C@@H]1CNc2c(sc3ccc4nc(-c5ccc(O)cc5)ccc4c23)C(=O)N1	0%	0%	5%	33%	30%	2%
CCN1CCN(CCCC(=O)Nc2n[nH]c3nc(-c4ccc(O)cc4)c(Br)cc23)CC1 [SB-731579]	0%	0%	2%	0%	30%	0%
COc1ccc(Nc2nccc(N3CCC(NC(=O)c4cccc(C#N)c4)C3)n2)cc1 (stereo not drawn) [GSK1379730]	26%	0%	5%	0%	38%	0%
OCCn1cc(-c2cnc3nnn(Cc4ccc5ncccc5c4)c3n2)cn1	0%	0%	0%	20%	0%	0%
Cc1cccc(-c2nc(Nc3ccncc3)c3sccc3n2)n1 [GW869641]	27%	14%	31%	17%	0%	32%
O=C(Nc1cccc(C(F)(F)F)c1)c1cccc(Oc2ccc3nccn3n2)c1	35%	15%	0%	0%	0%	27%
CC(=O)c1c(-c2ccncc2)[nH]c(-c2ccncc2)c1C [GW493036]	34%	48%	34%	0%	49%	19%
Cl.Nc1n[nH]c2cc(-c3ccccn3)ccc12 [GSK2189892]	14%	0%	0%	0%	22%	4%

SMILES	%Inh (ZAK)	%Inh (ZAP70)	%Inh (p38-alpha)	%Inh (p38-beta)	%Inh (p38-delta)	%Inh (p38-gamma)
COc1cc2nccc(Nc3ccc(Oc4ccccc4)cc3)c2cc1OC.Cl [GI261656]	55%	0%	0%	0%	20%	0%
COc1cc2ncn(-c3cc(OCC4CCCCC4)c(C(N)=O)s3)c2cc1OC [GSK204559]	7%	0%	0%	0%	28%	0%
Cn1ccc2ncnc(Oc3ccc(NC(=O)Nc4cc(C(C)(C)C)on4)c(Cl)c3)c21	87%	0%	97.2%	78%	36%	56%
CC(C)S(=O)(=O)N1CCN(Cc2ccc3c(c2)nc(NC(=O)c2ccsc2)n3C[C@H](O)c2ccccc2)CC1 [GW635815]	1%	0%	6%	4%	47%	0%
O=C(Nc1ccc(Oc2ccc3nc(NC(=O)C4CC4)cn3n2)c(F)c1)c1cccn(-c2ccccc2)c1=O	77%	0%	4%	9%	0%	87%
C[C@@H]1CNc2c(sc3ccc4nc(-c5ccncc5)ccc4c23)C(=O)N1	0%	0%	0%	8%	11%	16%
Cc1ccn2nc(-c3ccc(F)cc3)c(-c3ccncc3)c2c1.Cl [GW457859]	0%	0%	99.7%	18%	52%	30%
Cn1ccc2ncnc(Oc3ccc(NC(=O)Nc4cccc(C(F)(F)F)c4)c(F)c3)c21	18%	1%	12%	20%	0%	62%
CN1CCN(CCNc2nc3cc(Oc4ccc(NC(=O)Nc5cc(C(F)(F)F)ccc5F)cc4)ccc3[nH]2)CC1.Cl.Cl [GW768504]	2%	12%	0%	7%	0%	27%
COC(=O)c1cccc(NC(=O)NC2CCN(c3ccnc(Nc4cc(OC)c(OC)c(OC)c4)n3)C2)c1 (stereo not drawn) [GSK1379767]	3%	17%	37%	0%	22%	0%
Cn1ccc2ncnc(Oc3ccc(NC(=O)Nc4cccc(C(F)(F)F)c4)c(Cl)c3)c21	14%	0%	0%	44%	35%	10%
O=C1NCCc2[nH]c(-c3ccncc3)cc21	20%	0%	2%	27%	62%	26%
CN1CCN(CCCNc2nccc(-c3c(-c4ccc(F)cc4)nn4cc(C(N)=O)ccc34)n2)CC1 [GW622475]	31%	0%	99.9%	79%	26%	13%
O=C(NOCC1CC1)c1cc(Br)c(F)c(F)c1Nc1ccc(I)cc1Cl	0%	0%	0%	1%	35%	0%
CS(=O)c1ccc(-c2coc3ccc(-c4n[nH]c(=O)o4)cc23)cc1 (stereo not drawn)	0%	1%	10%	9%	0%	0%
O=C(Nc1ccccc1)c1cccc(Oc2ccc3nccn3n2)c1	0%	0%	0%	0%	0%	3%
O=C(Nc1cccc(Oc2ccc3nccn3n2)c1)Nc1cccc(C(F)(F)F)c1	97.8%	3%	17%	12%	0%	19%
CSc1nccc(-c2c(-c3ccc(F)cc3)ncn2CCCN2CCOCC2)n1.Cl [SB-217146]	0%	8%	67%	0%	0%	2%
CCOC(=O)N1CCC(n2cnc(-c3ccc(F)cc3)c2-c2ccnc(N)n2)CC1 [SB-219952]	9%	14%	95.3%	34%	0%	23%
Cn1ccc2ncnc(Oc3ccc(NC(=O)Nc4cnn(C(C)(C)C)c4)c(Cl)c3)c21	0%	6%	91.6%	28%	3%	24%
CCn1c(-c2nonc2N)nc2cncc(Br)c21 [SB-738004]	15%	9%	6%	0%	0%	7%
FC(F)(F)c1cc(Br)cc(Nc2nccc(-c3cnn4ncccc34)n2)c1 [GW810578]	16%	0%	0%	0%	0%	41%
C[C@@H](Oc1cc(-n2cnc3ccc(-c4ccncc4)cc32)sc1C(N)=O)c1ccccc1Cl [GSK483724]	21%	61%	1%	0%	39%	0%
Cc1ccc(C(=O)Nc2ccc(Oc3ccc4nc(NC(=O)C5CC5)cn4c3)c(F)c2)c(=O)n1-c1ccccc1	96.1%	0%	0%	0%	0%	34%
COc1cccc(C2=C(Nc3cccc(Cl)c3)C(=O)NC2=O)c1 [SB-341556]	16%	1%	0%	0%	11%	0%

SMILES	%Inh (ZAK)	%Inh (ZAP70)	%Inh (p38-alpha)	%Inh (p38-beta)	%Inh (p38-delta)	%Inh (p38-gamma)
Cc1n[nH]c2cc(Nc3ccnc(Nc4cccc(CN5CCOCC5)c4)n3)ccc12 [GW682569]	14%	17%	11%	0%	28%	0%
CCn1c(-c2nonc2N)nc2cncc(CNC3CCNCC3)c21.Cl [SB-747651]	7%	32%	0%	0%	44%	10%
CCCC(=O)Nc1n[nH]c2ncccc12 [SB-601436]	20%	0%	0%	0%	0%	13%
COc1cc2c(Nc3ccc(NC(=O)c4ccccc4)cc3)ncnc2cc1OCCCN1CCOCC1 [GSK301329]	8%	0%	0%	0%	11%	0%
C[C@@H](Oc1cc(-n2cnc3cc(-c4cnn(C)c4)ccc32)sc1C(N)=O)c1ccccc1Cl [GSK580432]	6%	0%	0%	0%	0%	0%
CN(c1ccccc1CNc1nc(Nc2ccc3c(c2)CC(=O)N3)ncc1C(F)(F)F)S(C)(=O)=O	0%	0%	0%	0%	56%	0%
O=C(NCC1CC1)c1ccc(-c2cc(C(=O)NC3CC3)ccc2F)cc1 [GW810445]	0%	0%	55%	0%	0%	29%
Cn1ccc2ncnc(Oc3ccc(NC(=O)Nc4ccnc(C(F)(F)F)c4)c(Cl)c3)c21	17%	0%	18%	0%	25%	0%
NC(=O)c1ccc(-c2cc3ncnc(SCC(=O)O)c3s2)cc1	0%	0%	0%	2%	24%	0%
COc1cc(Nc2nccc(N3CCC(NC(=O)c4cccc(C#N)c4)C3)n2)cc(OC)c1OC (stereo not drawn) [GSK1379751]	0%	45%	23%	0%	22%	0%
Nc1nccc(-c2ccc3c(N)n[nH]c3c2)n1 [GSK1034945]	1%	0%	0%	0%	36%	0%
CCNCC(Cc1ccccc1)NC(=O)c1cc(Br)c(-c2ccnc3[nH]ccc23)s1.Cl.Cl (stereo not drawn) [GSK1383280]	15%	0%	11%	0%	53%	0%
NC(=O)Nc1sc(-c2ccc(F)cc2)cc1C(N)=O [GW789449]	21%	5%	6%	0%	0%	16%
Cl.c1ccc(Oc2ccc(Nc3ccnc4cc(-c5ccc(CN6CCNCC6)o5)ccc34)cc2)nc1 [GW567142]	60%	0%	12%	0%	39%	5%
COC(=O)Nc1nc2cc(Oc3ccc(NC(=O)Nc4cc(C(F)(F)F)ccc4Cl)cc3)ccc2[nH]1.Cl [GW697465]	98.4%	0%	83%	45%	48%	0%
COC(=O)c1cccc(NC(=O)NC2CCN(c3ccnc(NCc4ccc(F)cc4)n3)CC2)c1 [GSK1379860]	0%	0%	0%	0%	34%	0%
Cl.Cl.NC[C@H](CC1CCCCC1)NC(=O)c1ccc(-c2ccnc3[nH]ccc23)s1 [GSK1581428]	0%	0%	0%	0%	7%	13%
COc1cccc(CNC(=O)NC2CCN(c3ccnc(Nc4cc(OC)c(OC)c(OC)c4)n3)C2)c1 (stereo not drawn) [GSK1379765]	26%	43%	12%	0%	44%	1%
Cc1ccc2c(-c3ccnc(Nc4ccc(C(F)(F)F)cc4)n3)cnn2n1 [GW819776]	0%	15%	0%	0%	0%	44%
Cc1ccc(CC(=O)N2CCc3cc(-c4cn(C)c5ncnc(N)c45)ccc32)cc1 [GSK2634758]	21%	0%	0%	0%	8%	0%
Cn1ccc2ncnc(Oc3ccc(NC(=O)Nc4cncc(C(F)(F)F)c4)c(Cl)c3)c21	0%	0%	47%	30%	0%	0%
C[C@@H]1CCN(C(=O)N2CCCC2)C[C@@H]1N(C)c1ncnc2[nH]ccc12	12%	0%	5%	2%	25%	10%
C[C@@H](Oc1cc(-n2cnc3cc(-c4ccncc4)ccc32)sc1C(N)=O)c1ccccc1Cl [GSK479719]	0%	15%	71%	0%	14%	0%
CN(c1ccc2c(c1)nc(NCc1ccc(F)cc1)n2C)c1ccnc(Nc2ccc(CS(C)(=O)=O)cc2)n1.Cl [GW813244]	41%	13%	13%	6%	0%	44%
